This note sets out measurements from PubChem BioAssay AID1851 (National Center for Advancing Translational Sciences (NCATS), 2009).

“And” between values parts separate entries of the source, which are not always exact repeats. Equal entries are not always repeated. The campaign covered roughly 16,000 compounds. About 5,700 (36%) were called active. Inconclusive results (about 24%) are left out. Calls follow the shape of the dose curve; as a rule, active = well fitted curve in the direction sought with a large enough effect; inconclusive = small, poorly fitted or top-dose-only effect, or effect the other way; inactive = no such curve, though single readings can be large or run the other way. The list shows a part of the results. Peptide text beside a SMILES is read from it. * marks the point of attachment. Cbz = O=C(OCc1ccccc1)*
% is scaled to controls: 0 for no effect and ±100 for the full control effect.

Sequence of Cytochrome P450 1A2 (Homo sapiens) (P05177 whole entry, looked up): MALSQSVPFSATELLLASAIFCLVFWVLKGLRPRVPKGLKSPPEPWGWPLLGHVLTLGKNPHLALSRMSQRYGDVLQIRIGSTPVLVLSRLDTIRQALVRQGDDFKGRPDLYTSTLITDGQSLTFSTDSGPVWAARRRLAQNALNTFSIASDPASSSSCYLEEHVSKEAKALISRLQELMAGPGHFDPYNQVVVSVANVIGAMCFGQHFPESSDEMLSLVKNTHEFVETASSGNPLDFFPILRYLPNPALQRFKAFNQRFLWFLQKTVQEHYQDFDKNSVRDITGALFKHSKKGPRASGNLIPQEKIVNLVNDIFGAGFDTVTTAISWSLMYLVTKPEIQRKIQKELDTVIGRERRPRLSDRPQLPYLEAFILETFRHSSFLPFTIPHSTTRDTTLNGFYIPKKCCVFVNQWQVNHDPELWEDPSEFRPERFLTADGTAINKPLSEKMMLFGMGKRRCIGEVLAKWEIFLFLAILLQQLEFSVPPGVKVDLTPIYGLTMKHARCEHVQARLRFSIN

This assay addresses Cytochrome P450 1A2 (Homo sapiens) (UniProt P05177). The assay can be described thus: Cytochrome panel assay with activity outcomes. The note with it: recombinant CYP, pro-luciferin dealkylation, luminescence, p450-cyp1a2; series mostly up to 57.1 µM.
Turning to `COC(=O)C/C=C\[C@@H](C)[C@@H](CO)NS(=O)(=O)c1ccc(C)cc1`, the activity, negative = inhibition is -0.334% [at 11.4 µM] (inactive). For the compound `CCCN1CNC(=S)N(c2cccc(C)c2C)C1`, the AC50 entry was “inactive”. As to `CC(=O)N1CCC2(CC1)CCN(C(c1ccccc1)c1ccccc1)CC2`, the AC50 entry is “inactive”. Still for that read-out and setting: then `C#CCCCC(=S)Nc1ccccc1`, with 12.6 µM (active); and `O=C(O)C1C2C=CC(C2)C1C(=O)N1CCN(C/C=C/c2ccccc2)CC1` (stereo not drawn), with “inactive”; and `Clc1cc2c(c(CSC3=NCN(CC4CC4)CN3)c1)OCOC2`, with 3.16 µM (active). Regarding `Cc1cc(NC(=O)c2ccco2)ccc1-n1cnnn1`, the AC50 was 14.1 µM (active). For the compound `O=C1CCC(c2ccccc2)(c2ccccc2)CC1`, the activity, negative = inhibition is -13.3% [at 11.4 µM] (inactive).

As to `Cc1nc2cnc(Nc3ccccc3)nc2n(Cc2cccs2)c1=O`, the AC50 is 1.58 µM (active). For the compound `COc1ccc(S(N)(=O)=O)cc1C(=O)NCCCN1CCN(c2ccc(C)cc2)CC1`, the AC50 result was “inactive”. Same read-out and setting: in the case of `Cn1cccc1C(=O)N1CCC[C@@]2(CCN(Cc3nccs3)C2)C1` it was “inactive”.

As to `NC[C@@H]1O[C@H](O[C@@H]2[C@H](O[C@@H]3O[C@H](CO)[C@@H](COC[C@H]4O[C@@H](CN)[C@@H](O)[C@@H](O)[C@@H]4N)[C@@H]3O)[C@@H](O)[C@@H](N)C[C@H]2N)[C@@H](N)[C@H](O)[C@@H]1O`, the AC50 result is “inactive”. With `COc1ccccc1CNC(=O)C/C(C)=N/NC(=O)Cc1ccccc1`, the AC50 entry is “inactive”. Regarding `COc1ccc(-c2cc(C(F)F)nc(-n3nc(C)cc3C)n2)cc1`, the AC50 is 1.78 µM (active). On to `CCC(Sc1nc2cc3c(cc2c(=O)n1Cc1ccco1)OCO3)C(=O)Nc1ccccc1OC` (stereo not drawn), for which the AC50 result is “inactive”. For the compound `CCCCNc1c(C(=O)OCC)c(C)nc2c1cnn2CC`, the AC50 is 63.1 nM (active) and 631 nM (active). As for `C[n+]1cc2c3c(ccc2c2ccc4cc5c(cc4c21)OCO5)OCO3`, the half-maximal activity concentration (AC50) is 3.98 µM (active). `Cc1ccc(C)c(N2CCN(C(=O)C3CCN(S(=O)(=O)c4cccc5nsnc45)CC3)CC2)c1`: the AC50 result is “inactive”. On the same count and under the same terms, then `COc1ccc2oc(=O)c(C(=O)Oc3ccc(NC(C)=O)cc3)cc2c1`, with “inactive”; and `O=[N+]([O-])C1=CC=C2C(=NC3(CCCCC3)N2O)C1=NC1CCCCC1`, with 10 µM (active). For `CCN(CC)c1nc2ccccc2[nH]1`, the AC50 was 15.8 µM (active). On to `CCOC(=O)c1cnc2c(cnn2CC)c1NN=C(C)C`, for which the AC50 was 501 nM (active) and 126 nM (active).

For the compound `O=C(Oc1ccccc1)N1CCC2(CCCN(c3ccccn3)C2)CC1`, the AC50 is 20 µM (active). As for `COc1ccccc1-c1nccc(NCc2cccc(C)c2)n1`, the AC50 is 0.631 µM (active). For `Cc1cc(-c2ccc(/C=N/n3cnnc3)o2)c([N+](=O)[O-])cc1C`, the half-maximal activity concentration (AC50) was 0.316 µM (active).

Consider `O=C(O)c1ccc(OCc2ccccc2)c(Cl)c1`, for which the activity, negative = inhibition is -3.18% [at 2.29 µM] (inactive).

For the compound `Cn1cc(-c2nc3cnc(N4CCNCC4)nc3n(-c3ccccc3)c2=O)c2ccccc21`, the AC50 was 15.8 µM (active). For the compound `O=[N+]([O-])c1cc2c(cc1C=Nc1ccccc1)OCO2`, the AC50 is 2.82 µM (active). With `COc1ccc(NC(=O)CC2C(=O)N(c3cccc(OC)c3)C(=O)N2C2CCCCC2)cc1` (stereo not drawn), the AC50 entry was “inactive”.

As for `CC(C)NC(=O)N1CC[C@@]2(CCCN(C(=O)c3csnn3)C2)C1`, the AC50 result was “inactive”. Take `COc1ccc(S(=O)(=O)N2CCCCCC2)cc1N(C)S(=O)(=O)c1ccc(Cl)cc1`: the AC50 entry is “inactive”. As to `CC(C)NC(=O)CC(=O)N/N=C/c1ccc(F)cc1`, the AC50 is 15.8 µM (active). Regarding `CO[C@H]1[C@H](O[C@H]2O[C@@H](C)[C@@H](O[C@@H]3C[C@](C)(O)[C@H](OC(=O)CC(C)C)[C@H](C)O3)[C@@H](N(C)C)[C@@H]2O)[C@@H](CC=O)C[C@@H](C)[C@@H](O)/C=C\C=C/C[C@@H](C)OC(=O)C[C@H]1OC(C)=O`, the activity, negative = inhibition is 2.24% [at 25.6 µM] (inactive).

For `CCOC(=O)c1cc(CC)sc1NC(=O)c1cc(OCC)c(OCC)c(OCC)c1`, the AC50 result was “inactive”.

As for `O=C(c1cnccn1)N1CCC[C@@]2(CCN(c3cccc(-c4ccccc4)c3)C2)C1`, the AC50 is 25.1 µM (active). Turning to `NC([N-]/N=C/c1ccccn1)=[S]=[Fe].O=S(=O)(O)O`, the activity, negative = inhibition was 15.8% [at 2.29 µM] (inactive). As to `c1ccc2oc(C3=NCCN3)cc2c1`, the AC50 was 5.01 µM (active). On the same count and under the same terms, then `CN(C)c1ncc2nc(-c3ccc(F)cc3)c(=O)n(C[C@H]3CCCO3)c2n1`, with 2.51 µM (active). The same measure, in the same setting: in the case of `Nc1c(-c2cccs2)cnn1-c1nc(-c2ccc(F)cc2)cs1` it was 0.447 µM (active). On the same count and under the same terms, in the case of `CCn1nc(C(=O)Nc2ccccc2C)c(Cl)c1Cl` it was 1.26 µM (active); in that of `CC(=O)[C@@H]1CC[C@@H]2[C@@H]3C[C@H](C)C4=CC(=O)CC[C@@]4(C)[C@H]3[C@H](O)C[C@]21C`, “inactive”; in that of `CN(C)c1ncc2ncc(=O)n(CCC#N)c2n1`, 12.6 µM (active).

`Cc1cc(-c2cccc([N+](=O)[O-])c2)nc2ccc3ccccc3c12`: the AC50 is 0.631 µM (active). Take `CC(NC(=O)Cc1ccc(F)cc1)c1ccccc1` (stereo not drawn): the AC50 entry is “inactive”. Same read-out and setting: then `N=C(N)SCCc1ccc(OCc2ccc([N+](=O)[O-])cc2)cc1`, with 31.6 µM (active); and `CN1CC[C@@]2(CCCN(C(=O)c3cccc(F)c3)C2)C1`, with “inactive”. For the compound `COC(=O)CCC(NC(=O)OCc1ccccc1)C(=O)NC(CC(C)C)C(=O)OC` (stereo not drawn) (Cbz-Glu(OMe)-Leu-OMe; configuration not given here), the AC50 entry is “inactive”. Take `CCOC(=O)c1c(C)nc2sc3c(=O)n(-c4ccc(C)cc4)cnc3c2c1-c1ccc(OC)cc1`: the AC50 result was “inactive”.

Turning to `O=S(=O)(Nc1cccnc1Cl)c1ccc2c(c1)OCCO2`, the AC50 entry was “inactive”. Same read-out and setting: then `C/C(=N\N=C(c1ccccc1)c1ccccc1)c1cccs1`, with 1.41 µM (active). On to `Cc1nc(Oc2ccc(Cl)cc2)c2oc3ccccc3c2n1`, for which the AC50 is 0.141 µM (active).

Consider `CN(C)S(=O)(=O)c1cc([N+](=O)[O-])ccc1N1CCCCCC1`, for which the AC50 was 14.1 µM (active). Consider `CCC1NC(=S)N(C2CCCCC2)C1=O` (stereo not drawn), for which the AC50 result is “inactive”. Consider `Cc1cc(Cc2cc(Cc3cc(C)cc(C(C)(C)C)c3O)c(C)cc2C)c(O)c(C(C)(C)C)c1`, for which the activity, negative = inhibition is -17.1% [at 2.29 µM] (inactive). For `C=CCSc1nnc(NC(=O)COc2ccc3ccccc3c2)s1`, the AC50 entry is “inactive”.

With `COc1ccc(CNc2ncnc3ccc(-c4ccccc4OC)cc23)c(OC)c1`, the AC50 is 3.16 µM (active).

As to `N#CCCn1c(=O)c(-c2ccc(Cl)cc2)nc2cnc(N3CCOCC3)nc21`, the half-maximal activity concentration (AC50) was 15.8 µM (active).

On to `Cc1cc(C(=O)CC#N)c(C)n1CC(F)(F)F`, for which the half-maximal activity concentration (AC50) was 15.8 µM (active).
